p53 reactivator = mutant p53 re-activation in reporter cells; actives 0.063% (n = 320,000); H1299 p53-A138V BP100-luciferase reporter, luminescence, 24 h; AID 504706; Potency, µM (titrated, usually from 92.2 µM), inactives show at the top dose activity change, positive = activation, most hits filed as activators; also: potency is read from the fitted curve at half-maximal effect; % of control where 0% means no effect; nearly all actives have a fitted effect of over 45% in size
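H1299 (p53-null), stable ts p53-A138V + BP100-Luc; 1000 cells/well, Opti-MEM/10% FBS; cpd 4 pt, 1:5; 24 h, 37 deg C, 5% CO2; detection reagent 10 min RT; luminescence.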
PINK1 modulator = PINK1 expression modulation. Potency, µM (doses to about 76.6 µM), for the others: at the highest dose activation (PINK1 increase), actives largely listed as activators. actives 0.2% (n = 410,000). PINK1 immunofluorescence, high-content cytometry, 24 h. AID 624263; active = well fitted activation curve with a large enough effect; inconclusive = small, poorly fitted or top-dose-only effect; cell line not stated here; also: potency is read from the fitted curve at half-maximal effect; % of control where 0% means no effect; nearly all actives have a fitted effect of over 65% in size
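Stable cell line, 250 cells/well, 12 h attachment; compounds pinned at 5 concentrations, 24 h; CCCP control. Fixed with nuclear dye, primary antibodies 12 h at 10 degrees C, secondary plus cell stain; laser-scanning cytometer read.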
S-ASM inh = human S-ASM enzyme inhibition; P17405; placental ASM, HMU-PC fluorogenic substrate, 60 min; Potency, µM (top dose mostly 57.5 µM), inactives show at the highest dose activity change, negative = inhibition, usual class: inhibitors; actives 0.006% (n = 340,000); also: potency is read from the fitted curve at half-maximal effect
Target sequence (P17405 47-631 limits assumed): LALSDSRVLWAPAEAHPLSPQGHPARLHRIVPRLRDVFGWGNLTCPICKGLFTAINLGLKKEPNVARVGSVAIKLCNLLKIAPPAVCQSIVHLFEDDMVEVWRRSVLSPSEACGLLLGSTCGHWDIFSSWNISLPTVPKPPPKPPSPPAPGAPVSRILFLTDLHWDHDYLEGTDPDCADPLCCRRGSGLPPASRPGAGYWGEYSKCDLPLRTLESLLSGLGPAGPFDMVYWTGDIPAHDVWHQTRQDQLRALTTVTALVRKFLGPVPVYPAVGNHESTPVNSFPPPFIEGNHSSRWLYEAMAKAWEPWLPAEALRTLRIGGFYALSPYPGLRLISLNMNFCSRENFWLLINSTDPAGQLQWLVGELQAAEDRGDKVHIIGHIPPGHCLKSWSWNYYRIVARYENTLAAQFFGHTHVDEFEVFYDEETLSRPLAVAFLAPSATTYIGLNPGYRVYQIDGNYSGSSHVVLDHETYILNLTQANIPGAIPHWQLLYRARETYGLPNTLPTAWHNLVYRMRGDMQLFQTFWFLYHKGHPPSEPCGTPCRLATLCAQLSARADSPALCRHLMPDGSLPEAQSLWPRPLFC
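Human placenta-derived ASM enzyme was preincubated with compound for 10 minutes at room temperature, then given fluorogenic substrate HMU-PC0 (9 uM final) for 60 minutes at 37 °C; a pH 10 stop preceded fluorescence reading at Ex 386/Em 447 nm.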
CCT modulator = changes cytosolic chaperonin activity | AID 651819 | actives 0.3% (n = 360,000) | activity change, % (test concentration not listed), hits read low | purified chaperonin ATPase assay, HTRF ADP detection, 30 min; in the data active = activity change below about -30%; also: % is scaled to controls: 0 for no effect and ±100 for the full control effect
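TRiC at 40 or 20 nM final (batch-dependent) in 30 mM Tris pH 7.4, 100 mM KCl, 5 mM MgCl2, 1 mM DTT, with compound at single 76 uM and 10 uM ATP, 30 min at 37 deg C. ADP detected by HTRF Transcreener, 665/615 ratio.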
Mm-Cpn inhibitor = M. maripaludis TRiC chaperonin inhibition; purified Mm-Cpn ATPase, ADP Transcreener TR-FRET; Potency, µM (doses to about 76.9 µM), inactives show top-dose activity, negative = inhibition, usual class: inhibitors; actives 0.031% (n = 330,000); AID 504842; also: potency is read from the fitted curve at half-maximal effect; % is scaled to controls: 0 for no effect and ±100 for the full control effect; nearly all actives have a fitted effect of over 80% in size
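Reaction buffer contained 30 mM Tris pH 7.4, 100 mM KCl, 5 mM MgCl2 and 1 mM DTT. Mm-CPN (25 nM final) hydrolysed 10 uM ATP over 30 min at 37°C; ADP was read by HTRF.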
ALOX12 inh = inhibitors of human 12S-lipoxygenase ALOX12. purified 12hLO, xylenol orange hydroperoxide absorbance. Potency, µM (highest dose often 108 µM), inactives show at the highest dose activity change, negative = inhibition, hits mostly inhibitors. actives 1.1% (n = 580,000). AID 1671190; also: potency is read from the fitted curve at half-maximal effect; % is scaled to controls: 0 for no effect and ±100 for the full control effect
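Hydroperoxide product was detected by ferrous iron/xylenol orange as the 573 to 405 nm absorbance ratio. Arachidonic acid at 40 uM (final) was turned over for 30 min at room temperature by 150 nM human 12hLO, pH 7.0 Hepes buffer, after 15 min compound preincubation.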
Starred values were filed as active, the others as inactive; ? = inconclusive; · = no result given; [ ] = remark or other dose. Hits are enriched below; roughly 1.4% of the tested compounds scored in any of these assays. Unless noted, calls follow the shape of the dose curve; as a rule, active = well fitted curve in the direction sought with a large enough effect; inconclusive = small, poorly fitted or top-dose-only effect, or another doubt; inactive = no such curve, though single readings can be large; an effect the other way counts as inactive or inconclusive.

SMILES	p53 reactivator	PINK1 modulator	S-ASM inh	CCT modulator	Mm-Cpn inhibitor	ALOX12 inh
CCCC12CN3CC(C)(CN(C1)C31CCCCC1)C2=O	-4%	0%	0%	-48*	0%	2%
O=C(c1cc(-c2ccco2)on1)N1CCc2ccccc2C1	?	3%[38.3 µM]	-2%	-1	-5%	18µM*
CN(C)C(=S)N(C)C	·	·	·	·	·	-27%
Cc1nn(C)cc1S(=O)(=O)N1CCN(Cc2cccc(Br)c2)CC1	·	·	·	·	·	12%
CC(C)Cn1nc(C(=O)OCC(N)=O)c2ccccc2c1=O	·	·	·	·	·	-16%
COc1ccccc1Nc1ncncc1-c1nc(-c2ccccc2)no1	·	·	·	·	·	57%
CCC(=O)Nc1ccc(N2CCOCC2)c(S(=O)(=O)Nc2ccc(Cl)cc2)c1	-9%	0%	-4%	1	-5%	?
Fc1ccccc1-n1c(-c2ccc3ccccc3n2)n[nH]c1=S	-10%	-1%	-3%	-1	0%	?
CCCN(CCC)CC(O)CN(c1ccccc1)S(=O)(=O)c1ccc(C)cc1 (centres undefined)	2%	-1%	-1%	1	0%	-6%
Cc1cccc(NC(=S)NN=C2CCCC2)c1	·	·	·	·	·	14µM*
O=c1c2cc([N+](=O)[O-])ccc2sn1-c1ccccc1	·	2%	·	-2	·	0.25µM*
CCOc1c2ccc(C(=O)NCc3ccc(OC(F)(F)F)cc3)cc2nn1CC	-4%	0%	21%	-59*	0%	?
COCCCN1C(=O)C(=O)/C(=C(/O)c2ccc(S(=O)(=O)N3CCCCC3)cc2)C1c1cccc(OC)c1 (centres undefined)	3%	-1%	-1%	-84*	-2%	?
COc1ccc(CC(=O)NNC(=O)COc2ccc3ccccc3c2)cc1	-1%	-2%	-3%	0	40µM*	7%
O=C(Nc1ccccc1F)c1cc(CN2CCOCC2)on1	·	·	·	·	·	8%
O=c1cc(CN2CCN(Cc3cccc(C(F)(F)F)c3)CC2)nc2ccc(Br)cn12	·	·	·	·	·	-9%
O=C(O)C1C2CCC(CC2)C1C(=O)NCCCN1CCOCC1 (centres undefined)	·	·	·	·	·	-5%
COc1ccc(S(=O)(=O)c2cn(CC(=O)Nc3cccc(Cl)c3)c3ccc(C)cc3c2=O)cc1	·	·	·	·	·	-15%
CCN1CCN(C2=C(Cl)C(=O)N(Cc3ccccc3)C2=O)CC1	20%	-1%	-1%	-2	-2%	?
CC1=NC(=O)C(N=Nc2cccc(C(=O)O)c2)N1c1ccccc1 (centres undefined)	-12%	-1%[38.3 µM]	-3%	-3	-5%	7.1µM*
CN1/C(=C\C(=O)Nc2ccc(Cl)cc2)C(C)(C)c2ccccc21	?	?	-20%	-3	-7%	-30%
CCC(CC)NC(=O)COC(=O)c1ccc2ccccc2n1	·	·	·	·	·	6.3µM*
O=C1NCc2ccccc2CC12CCN(Cc1ccc(Oc3ccccc3)cc1)C2 (centres undefined)	·	·	·	·	·	35µM*
C/C(=N\NC(=S)Nc1c(C)cccc1C)c1ccc(OC(F)F)cc1	-8%	0%	0%	1	-2%	35µM*
CC1=NOC(=O)/C1=C\c1ccc(-c2ccc(Cl)cc2Cl)o1	-1%	-2%	2%	0	0%	16µM*
SMILES	p53 reactivator	PINK1 modulator	S-ASM inh	CCT modulator	Mm-Cpn inhibitor	ALOX12 inh
COc1ccc(OC)c(-n2c(SCC(=O)Nc3cccc(S(N)(=O)=O)c3)nc3ccccc3c2=O)c1	-1%	-2%	-2%	-40*	-7%	-2%
O=C(OCC(=O)N1CCCC1)c1cc(-c2ccco2)nc2ccccc12	·	·	·	·	·	6.3µM*
COc1cccc(C(=O)/C(=C/c2ccco2)c2nc3ccccc3o2)c1	·	·	·	·	·	40µM*
CC(C)NC(=O)/C(C#N)=C/c1ccc(C(=O)O)cc1	·	·	·	·	·	22µM*
CN(C)C(=O)c1ccc(-c2nc(N3CCOCC3)c3ccccc3n2)cc1	·	0%	·	·	·	45µM*
CCn1c(/C=C/c2ccc(O)c(O)c2)nc2ccccc2c1=O	-124%	0%	-6%	-3	-3%	14µM*
S=c1nc(-c2ccccc2)n(-c2ccccc2)[nH]1	12%	0%	5%	-7	-22%	45µM*
CCC(NC(=O)C1CC1)c1ccc(C)cc1 (centres undefined)	·	·	·	·	·	5µM*
Cc1cccc2c1OCC/C2=N\NC(=O)COc1ccccc1	6%	11%[38.3 µM]	-4%	-32*	1%	20%
CNC(=S)N/N=C/c1c(C)c(C(=O)c2ccc(F)cc2)n2ccccc12	-2%	16%	-8%	0	0%	35µM*
O=C(CSc1ncnc2nc[nH]c12)NCc1ccccc1Cl	·	·	·	·	·	3%
CCOC(=O)N1CCN(Cc2nc3cc(NC(=O)c4ccco4)ccc3n2C)CC1	6%	-1%	0%	-58*	-1%	-2%
Cc1cccc(N/C=C/C(=O)c2ccc(Cl)cc2)c1	?	3%	31%	0	-14%	-10%
S=C(SSC(=S)N1CCOCC1)N1CCOCC1	·	0%	·	1	·	5µM*
COc1ccc(-n2nc3cc(C)c(N)c(Br)c3n2)cc1	21%	6%	44%	1	-25%	28µM*
O=C(Nc1ccc(-c2noc(CCc3ccccc3)n2)cc1)c1ccco1	?	18%	-20%	-56*	-3%	0%
N#C/C(=C/c1c[nH]c2ccccc12)C(=O)N1CCCC1	·	·	·	·	·	10%
CCCCn1c(N)c(N(CC(C)C)C(=O)c2cc(-c3ccco3)nc3ccccc23)c(=O)[nH]c1=O	-3%	9%	31%	0	2%	40µM*
C/C(=N/Nc1c(F)c(F)nc(F)c1F)c1ccc(Cl)c([N+](=O)[O-])c1	·	·	·	·	·	9%

High-throughput results deposited in PubChem by National Center for Advancing Translational Sciences (NCATS).
